Records with an inconclusive call do not appear. A structure can be active in one record and inactive in another. Active and inactive are the calls of the source. The calls were made as follows, unless noted: active = hit-call score of the fitted dose curve at least 0.9, where 1 is the maximum; inactive = score below 0.9.
Columns and labels:
[1] = read-out: Macrophage colony-stimulating factor (MCSF), CSF1 (gene 1435); test: BSK_LPS_MCSF: BioMAP Diversity Plus: LPS Assay for Macrophage colony-stimulating factor (MCSF) Biomarker Activity (AID 2283083); details: primary human HUVEC with PBMC; actives raise or lower the signal
Outline: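 Bidirectional fitting against DMSO was applied to M-CSF levels read by ELISA at 24 h post-dose. The system pairs human umbilical vein endothelium with peripheral blood mononuclear cells; parallel SRB staining tracked cytotoxicity.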

[2] = read-out: Tissue Factor, F3 (gene 2152); test: BSK_LPS_TissueFactor: BioMAP Diversity Plus: LPS Assay for Tissue Factor Biomarker Activity (AID 2283084); details: primary human HUVEC with PBMC; actives raise or lower the signal
Outline: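 Compound was added to an endothelial cell/PBMC co-culture, and after 24 h tissue factor (CD142) was read by ELISA. Gain or loss of signal was fitted against a DMSO baseline, and parallel SRB staining (560 nm) tracked overt cytotoxicity.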

[3] = read-out: Tumor necrosis factor (Homo sapiens) (UniProt P01375); test: BSK_LPS_TNFa: BioMAP Diversity Plus: LPS Assay for Tumour Necrosis Factor alpha (TNFa) Biomarker Activity (AID 2283085); details: primary human HUVEC with PBMC; actives raise or lower the signal;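 as to AC50: TNFa protein level quantified by ELISA in the co-culture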
Outline: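 Cells (umbilical vein endothelium plus peripheral blood mononuclear cells) were dosed with chemical, incubated 24 h, then TNFa was quantified by ELISA; values derive from bidirectional fitting with DMSO as baseline.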

[4] = read-out: Vascular cell adhesion molecule 1 (VCAM1), VCAM1 (gene 7412); test: BSK_LPS_VCAM1: BioMAP Diversity Plus: LPS Assay for Vascular cell adhesion molecule 1 (VCAM1) Biomarker Activity (AID 2283086); details: primary human HUVEC with PBMC; actives raise or lower the signal
Outline: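 Cells are dosed in an LPS-stimulated endothelial/mononuclear co-culture and, after 24 h, VCAM-1 is quantified by ELISA. Activity in either direction is fitted relative to the DMSO negative control.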

CD38, CD38 (gene 952) = test: BSK_SAg_CD38: BioMAP Diversity Plus: SAg Assay for CD38 Biomarker Activity (AID 2283087); details: primary human HUVEC with PBMC; actives raise or lower the signal
Outline: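 CD38 quantified by ELISA (fluorescence) in a superantigen-activated endothelial cell–PBMC co-culture at 24 h post-dose. Activity fitted in both directions relative to DMSO; parallel SRB and Alamar Blue cytotoxicity read-outs.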

CD40, CD40 (gene 958) = test: BSK_SAg_CD40: BioMAP Diversity Plus: SAg Assay for CD40 Biomarker Activity (AID 2283088); details: primary human HUVEC with PBMC; actives raise or lower the signal
Outline: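 CD40 is measured by fluorescence ELISA in an endothelial/PBMC primary human co-culture at 24 h post-dose. Fitting is bidirectional, DMSO baseline. Parallel SRB staining (560 nm) flags cytotoxicity.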

CD69, CD69 (gene 969) = test: BSK_SAg_CD69: BioMAP Diversity Plus: SAg Assay for CD69 Biomarker Activity (AID 2283089); details: primary human HUVEC with PBMC; actives raise or lower the signal;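 as to AC50: cell surface CD69 protein quantified by ELISA with fluorescence detection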
Outline: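 Primary human vascular co-culture (umbilical vein endothelium with peripheral blood mononuclear cells) exposed to test chemical for 24 h. CD69 levels quantified by fluorescence ELISA; DMSO served as negative control for bidirectional fitting.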

[5] = read-out: Monocyte Chemoattractant Protein-1 (MCP1), CCL2 (gene 6347); test: BSK_SAg_MCP1: BioMAP Diversity Plus: SAg Assay for Monocyte Chemoattractant Protein-1 (MCP1) Biomarker Activity (AID 2283090); details: primary human HUVEC with PBMC; actives raise or lower the signal
Outline: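 Values derive from bidirectional fitting of ELISA-measured MCP1 against DMSO controls. Readings were taken 24 h after dosing human vascular endothelial cells co-cultured with peripheral blood mononuclear cells under superantigen stimulation.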

[6] = read-out: E-selectin (Homo sapiens) (UniProt P16581); test: BSK_SAg_Eselectin: BioMAP Diversity Plus: SAg Assay for Eselectin Biomarker Activity (AID 2283091); details: primary human HUVEC with PBMC; actives raise or lower the signal
Outline: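 Cell-surface E-selectin is read by ELISA at 24 h in the SAg co-culture of HUVEC and PBMC. Curves are fitted in both directions relative to DMSO. Parallel SRB total-protein staining tracks overt toxicity.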

[7] = read-out: Monokine induced gamma interferon (MIG), CXCL9 (gene 4283); test: BSK_SAg_MIG: BioMAP Diversity Plus: SAg Assay for Monokine induced gamma interferon (MIG) Biomarker Activity (AID 2283092); details: primary human HUVEC with PBMC; actives raise or lower the signal
Outline: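 Endothelial cells and PBMC were co-cultured, exposed to test chemicals, and sampled 24 h later. MIG was measured by ELISA, and responses were fitted in both directions relative to DMSO.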

[8] = BSK_SAg_PBMCCytotoxicity: PBMC Cytotoxicity Assessment in the BioMAP Diversity Plus: SAg Assay (AID 2283093); details: primary human HUVEC with PBMC;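 also: PBMC viability measured as Alamar Blue reduction fluorescence at 546/580 nm; fitted both ways against DMSO so a hit may be loss or gain of signal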;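 as to AC50: PBMC superantigen activated with SEB plus TSST-1 one hour after compound addition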
Outline: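 Alamar Blue reduction (6 h, 546/580 nm) reports PBMC cytotoxicity after 90 h superantigen activation (SEB, TSST-1; 20 ng/mL final each) with 1 h compound pre-treatment. Gain or loss of signal fitted versus DMSO.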

[9] = read-out: Interleukin-8 (IL8), CXCL8 (gene 3576); test: BSK_SAg_IL8: BioMAP Diversity Plus: SAg Assay for Interleukin-8 (IL8) Biomarker Activity (AID 2283094); details: primary human HUVEC with PBMC; actives raise or lower the signal
Outline: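 Chemicals were dosed onto a human endothelial–PBMC co-culture, and IL-8 was quantified by ELISA after 24 h. Both increases and decreases were fitted relative to DMSO.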

[10] = BSK_SAg_Proliferation: Cell Proliferation Assessment in the BioMAP Diversity Plus: SAg Assay (AID 2283095); details: primary human HUVEC with PBMC;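 also: relative cell number as total protein by SRB absorbance in sub-confluent culture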
Outline: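 Absorbance of sulforhodamine B at 560 nm reports total protein in a human vascular endothelial/PBMC co-culture after 96 h chemical exposure. Gain or loss of signal is fitted in both directions against DMSO.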

[11] = BSK_SAg_SRB: Viability Assessment in the BioMAP Diversity Plus: SAg Assay (AID 2283096); details: primary human HUVEC with PBMC;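 also: cells read one day after compound addition; hits may be either gain or loss of signal compared with DMSO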
Outline: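 This overt-cytotoxicity endpoint quantifies protein in human endothelial/PBMC co-cultures at 24 h using SRB absorbance (560 nm) after trichloroacetic acid fixation. Values reflect signal change from the DMSO negative control, fitted bidirectionally.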

[12] = BSK_LPS_PGE2: BioMAP Diversity Plus: LPS Assay for Prostaglandin E2 (PGE2) Biomarker Activity (AID 2283082); details: primary human HUVEC with PBMC; actives raise or lower the signal;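 as to AC50: secreted prostaglandin E2 measured by ELISA in LPS-stimulated co-culture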
Outline: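 Compounds were added to the LPS co-culture of endothelium and PBMC, and PGE2 was measured by ELISA after 24 h. Responses in either direction were fitted with DMSO as baseline.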

[13] = target: human CYP19A1, CYP19A1 (gene 1588) (UniProt P11511); test: NVS_ADME_hCYP19A1: NovaScreen (NVS) CYP450-related Enzyme Activity (ADME) Assay for human CYP19A1 (AID 2283098; active = hit-call score of the fitted dose curve at least 0.9, where 1 is the maximum;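 as to AC50: potency for inhibitors seen as loss of fluorescent enzyme signal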)
Sequence of human CYP19A1, CYP19A1 (gene 1588) (P11511 whole entry, looked up): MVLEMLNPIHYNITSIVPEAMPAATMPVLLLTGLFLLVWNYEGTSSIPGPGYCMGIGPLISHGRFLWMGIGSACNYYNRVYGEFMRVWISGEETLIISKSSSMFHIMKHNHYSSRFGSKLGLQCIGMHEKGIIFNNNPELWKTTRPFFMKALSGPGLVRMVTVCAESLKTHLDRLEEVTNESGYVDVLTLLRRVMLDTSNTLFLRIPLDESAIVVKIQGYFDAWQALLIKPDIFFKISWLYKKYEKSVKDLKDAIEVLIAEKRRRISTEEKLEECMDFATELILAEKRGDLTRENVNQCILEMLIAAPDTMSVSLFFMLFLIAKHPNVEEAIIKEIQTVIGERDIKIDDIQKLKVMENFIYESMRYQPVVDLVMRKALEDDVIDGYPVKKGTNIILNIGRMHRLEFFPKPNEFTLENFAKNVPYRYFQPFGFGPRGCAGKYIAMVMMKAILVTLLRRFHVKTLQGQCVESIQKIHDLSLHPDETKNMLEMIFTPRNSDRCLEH
Outline: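 Compounds were first screened at 10 uM in duplicate against purified enzyme, with a fluorogenic substrate and fluorescence intensity detection after 0.5 h. Inhibition appears as reduced signal against acetonitrile control.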

[14] = target: human CYP1A2, CYP1A2 (gene 1544) (UniProt P05177); test: NVS_ADME_hCYP1A2: NovaScreen (NVS) CYP450-related Enzyme Activity (ADME) Assay for human CYP1A2 (AID 2283102; active = hit-call score of the fitted dose curve at least 0.9, where 1 is the maximum)
Sequence of human CYP1A2, CYP1A2 (gene 1544) (P05177 whole entry, looked up): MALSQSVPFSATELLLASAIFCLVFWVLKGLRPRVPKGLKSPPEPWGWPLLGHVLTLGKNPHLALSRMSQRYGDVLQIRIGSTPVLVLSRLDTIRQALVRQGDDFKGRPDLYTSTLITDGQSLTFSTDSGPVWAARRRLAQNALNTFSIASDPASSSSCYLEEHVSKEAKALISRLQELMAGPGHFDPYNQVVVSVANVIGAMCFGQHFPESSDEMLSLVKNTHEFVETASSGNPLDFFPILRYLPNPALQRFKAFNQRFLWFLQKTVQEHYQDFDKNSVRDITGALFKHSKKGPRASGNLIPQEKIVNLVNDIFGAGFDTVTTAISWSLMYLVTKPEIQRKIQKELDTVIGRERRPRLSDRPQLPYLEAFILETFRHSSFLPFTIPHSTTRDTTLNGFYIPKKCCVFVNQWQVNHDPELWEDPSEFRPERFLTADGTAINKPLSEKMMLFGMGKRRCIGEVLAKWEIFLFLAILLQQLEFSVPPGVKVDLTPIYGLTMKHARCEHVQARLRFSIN
Outline: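 Enzyme activity of insect-cell-expressed human CYP1A2 measured by fluorescence 0.5 h after compound addition, relative to acetonitrile. Compounds first tested in duplicate at 10 uM, actives followed up in concentration series.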

Measured: AC50

Sequence of E-selectin (Homo sapiens) (P16581 whole entry, looked up): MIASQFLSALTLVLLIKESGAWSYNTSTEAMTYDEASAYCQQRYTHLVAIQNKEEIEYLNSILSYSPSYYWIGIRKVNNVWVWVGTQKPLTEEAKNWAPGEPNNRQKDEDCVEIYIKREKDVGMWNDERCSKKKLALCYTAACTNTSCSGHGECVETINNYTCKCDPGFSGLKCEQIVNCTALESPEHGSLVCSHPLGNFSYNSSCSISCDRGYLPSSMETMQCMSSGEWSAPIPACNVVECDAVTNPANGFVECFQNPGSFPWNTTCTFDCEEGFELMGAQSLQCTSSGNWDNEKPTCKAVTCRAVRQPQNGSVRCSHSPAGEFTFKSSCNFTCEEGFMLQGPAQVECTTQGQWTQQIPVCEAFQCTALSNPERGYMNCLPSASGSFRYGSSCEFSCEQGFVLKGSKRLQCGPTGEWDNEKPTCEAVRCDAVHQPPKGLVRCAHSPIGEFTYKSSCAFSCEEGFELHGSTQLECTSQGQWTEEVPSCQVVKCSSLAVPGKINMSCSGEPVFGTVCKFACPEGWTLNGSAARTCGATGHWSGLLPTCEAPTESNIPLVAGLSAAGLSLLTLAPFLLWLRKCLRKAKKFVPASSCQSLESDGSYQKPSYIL
Sequence of Tumor necrosis factor (Homo sapiens) (P01375 whole entry, looked up): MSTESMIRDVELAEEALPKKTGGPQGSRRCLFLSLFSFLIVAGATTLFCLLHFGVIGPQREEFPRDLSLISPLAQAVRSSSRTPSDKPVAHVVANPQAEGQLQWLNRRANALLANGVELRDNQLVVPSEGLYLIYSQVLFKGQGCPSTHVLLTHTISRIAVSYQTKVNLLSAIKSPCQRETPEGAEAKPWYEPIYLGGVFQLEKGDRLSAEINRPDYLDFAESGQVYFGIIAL

O=C(Nc1ccc([N+](=O)[O-])cc1Cl)c1cc(Cl)ccc1O
inactive: [2]
active: [1] 0.148 µM | [3] 0.583 µM | [4] 0.175 µM | CD38, CD38 (gene 952) 0.148 µM | CD40, CD40 (gene 958) 0.17 µM | CD69, CD69 (gene 969) 0.335 µM | [5] 0.148 µM | [6] 0.148 µM | [7] 0.289 µM | [8] 1.78 µM | [9] 0.493 µM | [10] 0.148 µM | [11] 0.65 µM

CCNc1nc(N)nc(Cl)n1
inactive: [12] | [1] | [2] | CD38, CD38 (gene 952) | CD40, CD40 (gene 958) | CD69, CD69 (gene 969) | [5] | [6] | [7] | [8] | [9] | [10] | [11]
active: [3] 14.3 µM

O=C(O)C1(C(=O)Nc2ccc(Cl)cc2Cl)CC1
inactive: [1] | [2] | [3] | [4] | CD40, CD40 (gene 958) | [5] | [6] | [7] | [8] | [9] | [11]
active: [12] 7.72 µM | CD38, CD38 (gene 952) 5.3 µM | CD69, CD69 (gene 969) 9.21 µM | [10] 12.3 µM

CCCCC(CC)COC(=O)c1ccccc1C(=O)O (centres undefined)
active: [3] 21.8 µM | [4] 22.9 µM
inactive: [12] | [1] | [2] | CD38, CD38 (gene 952) | CD40, CD40 (gene 958) | CD69, CD69 (gene 969) | [5] | [6] | [7] | [8] | [9] | [10] | [11]

CC(=O)S[C@@H]1CC2=CC(=O)CC[C@]2(C)[C@H]2CC[C@@]3(C)[C@@H](CC[C@@]34CCC(=O)O4)[C@H]12
active: [1] 22 µM | [2] 20 µM | [3] 13.9 µM | [4] 29.7 µM | CD38, CD38 (gene 952) 19.3 µM | CD40, CD40 (gene 958) 20 µM | CD69, CD69 (gene 969) 13.9 µM | [5] 17.2 µM | [6] 14.9 µM | [7] 25.7 µM | [8] 13.3 µM | [9] 11.1 µM | [10] 13.7 µM | [11] 22.7 µM | [13] 8.3 µM
inactive: [13]

CCCCOC(=O)[C@@H](C)Oc1ccc(Oc2ccc(C(F)(F)F)cn2)cc1
inactive: [12] | [1] | [2] | [3] | CD38, CD38 (gene 952) | CD40, CD40 (gene 958) | CD69, CD69 (gene 969) | [5] | [6] | [7] | [8] | [9] | [10] | [11]

N[C@@H](Cc1cc(I)c(Oc2ccc(O)c(I)c2)c(I)c1)C(=O)O
inactive: [1] | [3] | CD38, CD38 (gene 952) | CD40, CD40 (gene 958) | CD69, CD69 (gene 969) | [5] | [6] | [7] | [8] | [9] | [10] | [11]
active: [2] 3.17 µM

CCOC(=O)[C@H](C)Oc1ccc(Oc2nc3ccc(Cl)cc3o2)cc1
inactive: [1] | [2] | [3] | [4] | CD40, CD40 (gene 958) | CD69, CD69 (gene 969) | [5] | [6] | [7] | [8] | [9] | [10] | [11] | [14]
active: CD38, CD38 (gene 952) 29.9 µM

Cc1nn(C)c(Oc2ccccc2)c1C=NOCc1ccc(C(=O)OC(C)(C)C)cc1
active: [1] 3.48 µM | CD38, CD38 (gene 952) 5.76 µM | CD40, CD40 (gene 958) 6.66 µM | CD69, CD69 (gene 969) 4.1 µM | [5] 7.6 µM | [6] 4.27 µM | [7] 19 µM | [9] 3.97 µM | [10] 8.08 µM | [11] 20 µM
inactive: [2] | [3] | [8]
